According to PubChem BioAssay AID449762 (Southern Research Specialized Biocontainment Screening …, 2010):
In all, about 330,000 compounds went through this assay and about 1,900 (0.58%) were called active. Inconclusive results (about 4%) are left out. The list is a sample of the results. Entries with a potency or affinity are not part of this list. Values without a mark were called inactive. Cut-off read from the data, not from the text of the source: inconclusive = inhibition above about 70% without an active follow-up result; inactive = below that.

assay: M. tuberculosis growth inhibition, HTS (AID 449762);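 note: bacterial growth assessed after seven days of incubation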; settings: M. tuberculosis H37Rv growth inhibition, 7H9 media; at 25 µM; stronger effect = higher value

Compound | inhibition
CCn1cc(C(=O)N2CCCC(CO)(Cc3ccccc3C)C2)cn1 (stereo unspecified) | 0.25%
COc1cc2oc(=O)ccc2cc1[C@H](O)[C@@H](O)C(C)(C)O | -11.1%
COc1ccc(-c2c[n+]3c(n2-c2ccccc2)CCCCC3)cc1 | -4.08%
COc1ccc(-c2c[n+](CC(=O)c3ccccc3)c3n2CCCCC3)cc1 | 1.09%
CC(C)NC(=O)NC(=O)COC(=O)c1ccc(OC(F)(F)F)cc1 | 14.2%
CSc1nn(-c2ccc(C(=O)OC(C(=O)NC(N)=O)C(C)C)cc2)c(=S)s1 (stereo unspecified) | 50.6%
O=C(CN1CCN(S(=O)(=O)c2cccc(F)c2)CC1)NCC1(N2CCOCC2)CCCCC1 | 6.01%
CC(C)(C)C(=O)Nc1cc(C(F)(F)F)ccc1-n1ccnc1 | -0.21%
Fc1ccc(-n2c(Cn3nnc4ccccc43)n[nH]c2=S)cc1 | -5.75%
COc1ccccc1NC(=O)CSc1nnnn1C | -4.82%
COc1ccccc1NC(=O)c1ccc(NC(=O)CSc2nncn2C)cc1 | 7.82%
COc1ccccc1NS(=O)(=O)c1ccc2ccccc2c1 | 7.83%
CC1CCc2sc(C(=O)NCc3ccccn3)cc2C1 (stereo unspecified) | 4.08%
O=C(Nc1cccc2ccccc12)c1ccc([N+](=O)[O-])cc1 | 5.16%
CCOC(=O)C1CCCCN1S(=O)(=O)c1cc2c(cc1C)NC(=O)CO2 (stereo unspecified) | -3.9%
CCN(C(=O)Cn1ccc(C(F)(F)F)n1)c1c(N)n(Cc2ccccc2)c(=O)[nH]c1=O | -10%
O=C(COc1ccc([N+](=O)[O-])cc1)NNC(=S)NC(=O)c1ccc(Br)cc1 | 10.5%
Cc1ccc(S(=O)(=O)N(C)c2ccc(OCC(=O)OCC(=O)N(CC#N)c3ccccc3)cc2)cc1 | 15.9%
Cc1ccc(S(=O)(=O)N(C)c2ccc(OCC(=O)OCc3c(C)noc3C)cc2)cc1 | 47.9%
CN1CC=C(c2c[nH]c3ccccc23)CC1 | -13.7%
COc1ccc2[nH]cc(C3=CCNCC3)c2c1 | 67.9%
CCOc1cc(C2C3=C(CC(C)(C)CC3=O)N(CCCOC)C3=C2C(=O)CC(C)(C)C3)ccc1OC | 1.22%
CC(=O)Nc1ccc2c(c1)nc1n2CCOC1 | 8.99%

Compound | inhibition
Cc1ccc(N(CC(=O)Nc2cc(Cl)ccc2Oc2ccccc2)S(C)(=O)=O)cc1C | 13.8%
Cc1nn(-c2ccccc2)c(N)c1N=Nc1ccccc1 | -2.88%
Cc1nn(-c2ccccc2)c(N)c1N=Nc1ccc2ccccc2c1 | 56.7%
O=c1c2sccc2nc(SCc2ccc([N+](=O)[O-])cc2)n1Cc1ccccn1 | 4.82%
O=C(CSc1nnnn1-c1ccc2c(c1)OCCO2)N1CCc2ccccc21 | 5.18%
O=C(CCc1n[nH]c(=O)[nH]c1=O)N1CCOCC1 | -14.1%
CCCNC(=O)c1cccc(COc2ccccc2OC)c1 | 3.61%
Cc1nc2sccn2c(=O)c1S(=O)(=O)N1CCN(c2ccc(F)cc2)CC1 | 8.78%
Cc1nc2ccccn2c(=O)c1CCN1CCC(C(=O)c2ccc(F)cc2)CC1 | -4.74%
CCCNC(=S)N(Cc1cc2cc(C)ccc2n2nnnc12)CC(C)(C)CN(C)C | 18.8%
CNCCNC[C@H](Cc1cccc2ccccc12)NCCc1ccccc1 | -2.82%
CSCC[C@H](NC(=O)OC(C)(C)C)C(=O)NCC1CCC(C(=O)N[C@@H](Cc2ccccc2)C(=O)O)CC1 (stereo partly specified) | 2.33%
C=CCOc1ccccc1CNCCNC(=O)c1nonc1N | -4.17%
CCCCCOC(=O)Cn1c(SCC(=O)Nc2ccccc2)nc2c1c(=O)[nH]c(=O)n2C | -7.54%
O=C(c1cc([N+](=O)[O-])ccc1N1CCOCC1)N1CCN(S(=O)(=O)c2ccc(F)cc2)CC1 | -2.15%
C/C(=N/NC(=O)c1cc2ccccc2cc1O)c1ccco1 | 66.3%
C/C(=N\NC(=O)c1cc2ccccc2cc1O)c1cccs1 | -0.54%
N#CCCN(C(=O)COC(=O)c1nc(Cl)ccc1Cl)c1ccccc1 | -6.38%
C=CCn1c(C(C)NC(=O)c2cccs2)n[nH]c1=S (stereo unspecified) | -3.28%
OCCCNc1nccc(-c2cc(Nc3cccc(Cl)c3)ncn2)n1 | 5.56%
CCC(C)Oc1cc(-c2ccnc(Nc3cccc(Cl)c3)n2)ccn1 (stereo unspecified) | 63.7%
Cc1ccc(-c2nnn(CC(=O)N(c3cccc(F)c3)C(C(=O)NC3CCCC3)c3ccncc3)n2)o1 (stereo unspecified) | 0.25%
COCCCNC(=O)CSc1ccc(Cl)cc1 | -2.16%

Compound | inhibition
CCN(c1ccccc1)S(=O)(=O)c1ccc(OC)c(N=N/C(C(=O)Nc2ccccc2)=C(/C)O)c1 | 10.8%
O=C(NCC(c1ccco1)N1CCOCC1)c1cccc([N+](=O)[O-])c1 (stereo unspecified) | 1.76%
CC(C)NCC(O)COC1CCC(C(C)(C)C)CC1 (stereo unspecified) | -7.84%
CC[C@H](C)[C@@H](CN[C@H](CCCCNC)CNC)NCC1CCCC1 | 4.48%
Cc1ccc(C2C3=C(CC(C)(C)CC3=O)OC3=C2C(=O)CC(C)(C)C3)cc1 | -4.24%
Cc1onc(-c2ccccc2)c1C(=O)OCC(=O)N1CCC(C)CC1 | -0.29%
CSc1nnc(C)c(/C=C/NOCc2ccc(Cl)cc2)n1 | -4.59%
CCc1ccc2c(c1)cc(CN(C(=S)Nc1ccc(Cl)cc1)C1CC1)c1nnnn12 | -13.5%
Cc1ccccc1-n1cnc2cc(NCc3cccs3)ccc21 | 59.7%
Cn1cnc2cc(NCc3cccs3)ccc21 | 2.02%
CCn1c(SC(C)C(=O)N2CCOCC2)nc2sc(C)c(C)c2c1=O (stereo unspecified) | -0.24%
CCC(C)[C@H](NC(=O)C1CC(=O)N(c2ccc3c(c2)OCCO3)C1)C(=O)NC1CCCC1 (stereo partly specified) | -2.76%
O=C(O)COc1ccc(NC(=O)c2ccc3c(c2)C(=O)N(C2CCCCC2)C3=O)cc1 | -5.81%
COC(=O)c1ccc2c(c1)C(=O)N(C1CCCCC1)C2=O | 48.9%
CN(CCC#N)C(=O)COC(=O)c1ccc2c(c1)C(=O)N(C1CCCCC1)C2=O | 11.1%
CCC(=O)Nc1ccc2c(c1)C(=O)N(C1CCCCC1)C2=O | 12.2%
Clc1cccc(C2CCN(Cc3nc(CC4CC4)no3)C2)c1 (stereo unspecified) | 16.3%
CCOC(=O)CSc1nnc(CNc2cccc(Cl)c2)n1-c1ccccc1 | -7.68%
COc1ccc(NCc2nnc(SCc3ccc(Cl)cc3)n2-c2ccccc2)cc1 | -5.4%
Cc1ccccc1S(=O)(=O)Cc1ccc(C(=O)NCCCOC(C)C)o1 | 2.68%
CN(CC(=O)Nc1ccccc1Cl)C(=O)COC(=O)c1ccc(=O)n(Cc2ccccc2)n1 | 0.91%
CC(=O)N(Cc1nc2sc(C)c(C)c2c(=O)[nH]1)C1CCCC1 | -3.15%
Cc1sc2nc(CN(C(=O)NC3CCCCC3)C3CCCCC3)[nH]c(=O)c2c1C | 26.1%

Compound | inhibition
O=C(Cc1ccc(F)cc1)N(c1ccccc1)C1C=CS(=O)(=O)C1 (stereo unspecified) | -6.47%
CCn1cc(C2C(C(=O)Nc3cc(C)ccn3)=C(C)NC3=C2C(=O)CC(C)(C)C3)c(C)n1 (stereo unspecified) | 1.96%
CCCn1c(=O)c(C(=O)Nc2ncccc2C)c(O)c2ccccc21 | 18.3%
CCCCCCn1c(=O)c(C(=O)Nc2ncccc2O)c(O)c2ccccc21 | 13.4%
CC1(C)CC(=O)C(N=Nc2cccc([N+](=O)[O-])c2)=C(O)C1 | 0.73%
CCN(N=Nc1cccc([N+](=O)[O-])c1)c1cccc([N+](=O)[O-])c1 | 4.11%
COc1ccc(CCN2C(=O)CSC2c2ccc(F)cc2)cc1 (stereo unspecified) | -7.99%
Cc1ccc(S(=O)(=O)N(C)c2ccc(C(=O)Nc3ccccn3)cc2)cc1 | 27.5%
COc1ccc(-c2sc3ccc(N4CCOCC4)cc3c2-c2ccc(OC)c(F)c2)cc1 | -0.65%
Cc1nc(SCc2nc3ccccc3[nH]2)c2oc3cc(Br)ccc3c2n1 | 0.43%
Cc1cc(NC(=O)Cn2ccsc2=N)c([N+](=O)[O-])cc1C | -4.45%
N=c1sccn1CC(=O)Nc1ccc(Cl)cc1[N+](=O)[O-] | -3.88%
CC(Oc1ccccc1)C(=O)N1CCC2(CC1)Oc1ccc(Cl)cc1C(=O)C21CC(c2ccccc2)=NO1 (stereo unspecified) | 23.6%
CC(C)C(=O)N1CCC2(CC1)Oc1ccc(Cl)cc1C(=O)C21CC(c2cccnc2)=NO1 (stereo unspecified) | 1.87%
CN1/C(=C\C(=O)c2cccnc2)C(C)(C)c2ccccc21 | 14.2%
CN1/C(=C\C(=O)c2ccco2)C(C)(C)c2ccccc21 | 1.21%
CCC(C)[C@H](NC(=O)Nc1ccc(S(N)(=O)=O)cc1)C(=O)OC (stereo partly specified) | 1.32%
O=C(CCl)Nc1ccc(S(=O)(=O)NC2=NCCCCC2)cc1 | 47.6%
Cc1cc(NC(=O)/C=C/c2ccccc2)no1 | 11.4%
COC(=O)c1cc(/C=C/c2ccccc2)[nH]n1 | 37.7%
O=C(c1ccc(C(F)(F)F)cc1)N1CCC(=O)N(C(COCc2ccc(Cl)cc2)Cc2ccccc2)CC1 (stereo unspecified) | -0.74%
CCSc1nc2ccccc2n1CC(N)=O | -10.4%
